Source: PubChem BioAssay (NCATS)
Records with an inconclusive call do not appear. Entries that show only a call come without a potency. Active and inactive are the calls of the source. Calls follow the shape of the dose curve; as a rule, active = well fitted cell-killing curve with a large enough effect; inconclusive = small, poorly fitted or top-dose-only effect, or effect the other way; inactive = flat fitted curve, though single readings scatter.

These compounds were tested on CAOV3 (assay: Primary qHTS to identify gynecologic anti-cancer compounds using libraries of approved drugs and bioactive compounds (AID 1345084; also: nearly all actives have a fitted effect of over 55% in size)). Settings: Gynecologic cancer cell panel viability, ATPlite luminescence, 48 h; series mostly up to 57.5 µM.
Method in brief: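 Measured: luminescence after ATPlite addition (15 min, RT). Exposure: 48 h, 37 C, 5% CO2.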

**Q.** How did the Potency turn out when C=C1CCC2C(C)(C(=O)OC)CCCC2(C)C1CCC1=CCOC1=O (stereo unspecified) was run?
**A.** inactive

**Q.** With Cc1occc1C(=O)n1ccnc1 as the compound, how does the Potency read?
**A.** inactive

**Q.** With COc1cc(C(CO)CO[C@@H]2O[C@H](CO)[C@@H](O)[C@H](O)[C@H]2O)ccc1O (stereo partly specified) as the compound, how does the Potency read?
**A.** inactive

**Q.** O=C(O)CC1(O)C(=O)Nc2ccccc21 (stereo unspecified) was tested. Which Potency did it give?
**A.** inactive

**Q.** How did the Potency turn out when CN(C)C(=O)C(O)C(Cc1ccccc1)NC(=O)c1cc2cc(Cl)ccc2[nH]1 (stereo unspecified) was run?
**A.** inactive

**Q.** With O=C(CCc1ccccc1)c1c(O)c([C@@H]2O[C@H](CO)[C@@H](O)[C@H](O)[C@H]2O)c(O)c([C@@H]2O[C@H](CO)[C@@H](O)[C@H](O)[C@H]2O)c1O as the compound, how does the Potency read?
**A.** inactive

**Q.** Which Potency does the source give for Fc1cccc(CN(C2=NCCN2)c2c(Cl)cccc2Cl)c1 here?
**A.** inactive

**Q.** With C[C@]12CCC[C@](C)(C(=O)O)C1CCC13CC(CO)C(CCC12)C3 (stereo partly specified) as the compound, how does the Potency read?
**A.** inactive

**Q.** For c1ccc2c(Nc3nnc(-c4ccncc4)s3)cccc2c1, which Potency is on record?
**A.** inactive

**Q.** For C/C=C/C=C/C=C/C(=O)O[C@@H]1[C@@H](OC)C2=C(C(=O)N(C(CCC(=O)O)C(=O)O)C2)[C@@]2(C)CCCC(C)(C)[C@H]12 (stereo partly specified), which Potency is on record?
**A.** inactive

**Q.** Which Potency does the source give for O=C(OC[C@H]1O[C@@H](Oc2ccccc2CO)[C@H](O)[C@@H](O)[C@@H]1O)c1ccccc1 here?
**A.** inactive

**Q.** C[C@H]1[C@@H](O)[C@H](O)C2[C@]3(C)C([C@@H](O)[C@H]4OC(=O)[C@@H]1[C@@]24C)[C@](C)(O)C=C[C@H]3O[C@@H]1O[C@H](CO)[C@@H](O)[C@H](O)[C@H]1O (stereo partly specified) was tested. Which Potency did it give?
**A.** inactive

**Q.** Which Potency does the source give for COc1ccc(C(=O)NCc2cc(C(C)C)no2)cc1OC1CCN(C)CC1 here?
**A.** inactive

**Q.** Which Potency does the source give for COC(=O)C1C(O)CCC2CN3CCc4c([nH]c5ccccc45)C3CC21 (stereo unspecified) here?
**A.** inactive

**Q.** Which Potency does the source give for CCOC(=O)C(CCc1ccccc1)NC1CCCN2CCCC(C(=O)O)N2C1=O (stereo unspecified) here?
**A.** inactive

**Q.** For COc1c(-c2ccc(O)cc2)cc(OC)c2c1oc1cc(O)c(OC3OC(CO)C(O)C3O)cc12 (stereo unspecified), which Potency is on record?
**A.** inactive
